Data from PubChem BioAssay AID1490 (National Center for Advancing Translational Sciences (NCATS), 2009).
The campaign covered roughly 310,000 compounds. About 11,000 (3.5%) were called active. Inconclusive results (about 4%) are left out. This excerpt belongs to a sample that is enriched for actives. Unmarked numbers belong to inactive results. Calls come from the whole dose curve; as a rule, active = well fitted inhibition curve with a large enough effect; inconclusive = small, poorly fitted or top-dose-only effect, or another doubt; inactive = no such curve, though single readings can be large or run the other way.

biological target: 4'-phosphopantetheinyl transferase ffp (Bacillus subtilis) (UniProt Q9F4F7); test: qHTS Assay for Inhibitors of Bacillus subtilis Sfp phosphopantetheinyl transferase (PPTase); conditions: Biochemical Sfp PPTase activity;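 note: the enzyme is Sfp with the accession as filed and its product quenches rhodamine fluorescence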;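 for largest response in the series, negative = inhibition: 0% = enzyme reaction without inhibitor and -100% = no enzyme wells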
Procedure, shortened: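 Reaction rates are the 30-min fluorescence difference (ex 525, em 598 nm) in wells containing 15 nM Sfp, 5 uM rhodamine-CoA and 12.5 uM BHQ-2-YbbR at pH 7.6 with 10 mM MgCl2.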
Potency is the fitted concentration of half-maximal effect.

**Q.** For `COc1ccccc1C(=O)NNC(=O)CCN1C(=O)/C(=C\c2ccccc2)SC1=S`, which largest response in the series, negative = inhibition is on record?
**A.** Its largest response in the series, negative = inhibition is -10.5%.

**Q.** For `COc1ccc(Cn2c(=O)cc(C)[nH]c2=S)cc1`, which largest response in the series, negative = inhibition is on record?
**A.** The largest response in the series, negative = inhibition was -4.49%.

**Q.** Which Potency does the source give for `COc1ccc(N2CCN(Cc3ccc(Br)s3)CC2)cc1` here?
**A.** The Potency was 39.8 µM (active).

**Q.** For `CC(=O)Nc1cccc(C(=O)Nc2nc(C)cs2)c1`, which largest response in the series, negative = inhibition is on record?
**A.** The largest response in the series, negative = inhibition was -6.97%.

**Q.** How did the largest response in the series, negative = inhibition turn out when `COC(=O)c1ccc(CN2C(=O)NC(c3ccccc3)(c3ccccc3)C2=O)o1` was run?
**A.** Its largest response in the series, negative = inhibition is 23.7%.

**Q.** `COC(=O)[C@@]1(Cc2ccc(OC)cc2)[C@H]2c3cc(C(=O)N4CCCC4)n(Cc4ccc(OC(F)(F)F)cc4)c3C[C@H]2CN1C(=O)c1ccccc1` was tested. Which largest response in the series, negative = inhibition did it give?
**A.** The largest response in the series, negative = inhibition was 6.34%.

**Q.** How did the largest response in the series, negative = inhibition turn out when `C=CCn1c(C23CC4CC(CC(C4)C2)C3)n[nH]c1=S` was run?
**A.** The largest response in the series, negative = inhibition was 14.6%.

**Q.** `COc1cccc(OCc2cc(C(=O)N3CCN(C(=O)c4ccco4)CC3)no2)c1` was tested. Which largest response in the series, negative = inhibition did it give?
**A.** Its largest response in the series, negative = inhibition is 10.6%.

**Q.** How did the Potency turn out when `O=C(NNc1ccccn1)c1ccc(Cl)nc1` was run?
**A.** Its Potency is 56.2 µM (active).

**Q.** `O=[N+]([O-])c1ccc(N/N=C2/CCCCC2c2ccccn2)c([N+](=O)[O-])c1` (configuration not stated) was tested. Which Potency did it give?
**A.** The Potency was 35.5 µM (active).

**Q.** For `O=C(COc1ccccc1Cl)N1CCCCCCC1`, which largest response in the series, negative = inhibition is on record?
**A.** The largest response in the series, negative = inhibition was 23.9%.

**Q.** Which largest response in the series, negative = inhibition does the source give for `CCOC(=O)CSC1=C(C#N)C(c2sccc2C)CC(=O)N1` (configuration not stated) here?
**A.** Its largest response in the series, negative = inhibition is 10.2%.

**Q.** With `CNC(=S)NNC(=O)c1oc2nc(-c3ccccc3)cc(-c3ccco3)c2c1N` as the compound, how does the Potency read?
**A.** The Potency was 12.6 µM (active).

**Q.** For `COc1cc(/C=C(/NC(=O)c2ccc(Cl)cc2Cl)C(=O)O)cc(OC)c1OC`, which largest response in the series, negative = inhibition is on record?
**A.** Its largest response in the series, negative = inhibition is 1.15%.

**Q.** Which largest response in the series, negative = inhibition does the source give for `O=C(NC(=S)Nc1ccccc1N1CCCCC1)c1ccc(F)cc1` here?
**A.** Its largest response in the series, negative = inhibition is 5.51%.

**Q.** With `C/C(CC1CC(C)(C)OC1=O)=N/Nc1nc(-c2ccccc2)cs1` (configuration not stated) as the compound, how does the Potency read?
**A.** The Potency was 50.1 µM (active).

**Q.** `CC(C)(C)NS(=O)(=O)c1ccc(NC(=O)C2CCCO2)cc1` (configuration not stated) was tested. Which largest response in the series, negative = inhibition did it give?
**A.** Its largest response in the series, negative = inhibition is 9.67%.

**Q.** With `Cc1ccccc1NC(=O)c1cc(S(=O)(=O)Nc2cccc(C(=O)O)c2)ccc1Cl` as the compound, how does the largest response in the series, negative = inhibition read?
**A.** The largest response in the series, negative = inhibition was 17.9%.

**Q.** For `COc1ccc(S(=O)(=O)N2CCC(C(=O)N3CCCC3)CC2)cc1C`, which largest response in the series, negative = inhibition is on record?
**A.** The largest response in the series, negative = inhibition was 9.47%.

**Q.** With `O=C(NC(=S)Nc1ccc2oc(=O)ccc2c1)c1ccc(-c2cccc(Cl)c2Cl)o1` as the compound, how does the Potency read?
**A.** Its Potency is 79.4 µM (active).

**Q.** `NS(=O)(=O)c1ccccc1NC(=O)c1c(O)c2ccccc2[nH]c1=O` was tested. Which largest response in the series, negative = inhibition did it give?
**A.** The largest response in the series, negative = inhibition was -6.41%.

**Q.** Which largest response in the series, negative = inhibition does the source give for `O=C(Nc1cccc([N+](=O)[O-])c1)Nn1cnnc1` here?
**A.** The largest response in the series, negative = inhibition was 16.6%.

**Q.** With `CSc1ccccc1OCc1cc(C(=O)N(C)CCc2c(C)n[nH]c2C)no1` as the compound, how does the largest response in the series, negative = inhibition read?
**A.** Its largest response in the series, negative = inhibition is 0.222%.

**Q.** Which Potency does the source give for `O=C(c1c(Cl)cccc1Cl)N1CCN(c2cccc3[nH]ccc23)CC1` here?
**A.** The Potency was 89.1 µM (active).

**Q.** For `C=CCn1c(C)cc(C(=O)CN2C(=O)c3ccccc3C2=O)c1C`, which largest response in the series, negative = inhibition is on record?
**A.** Its largest response in the series, negative = inhibition is 1.15%.

**Q.** With `CC(C)(C)NCC(O)COc1cccc2[nH]c(=O)[nH]c12` (configuration not stated) as the compound, how does the largest response in the series, negative = inhibition read?
**A.** The largest response in the series, negative = inhibition was 6.07%.

**Q.** Which largest response in the series, negative = inhibition does the source give for `Cc1cccn2c(=O)c(C=O)c(Nc3ccc(S(N)(=O)=O)cc3)nc12` here?
**A.** The largest response in the series, negative = inhibition was 12.7%.

**Q.** For `O=C(CSc1nnc(-c2ccco2)n1CC1CCCO1)c1ccccc1` (configuration not stated), which Potency is on record?
**A.** Its Potency is 50.1 µM (active).

**Q.** For `C=CCn1c(SCC(=O)Nc2nc3ccccc3s2)nnc1-c1ccccc1O`, which largest response in the series, negative = inhibition is on record?
**A.** Its largest response in the series, negative = inhibition is -3.27%.

**Q.** For `Cc1nnc(NCCO)c2ccccc12`, which largest response in the series, negative = inhibition is on record?
**A.** The largest response in the series, negative = inhibition was 13.5%.

**Q.** For `Cc1ccc(S(=O)(=O)N2CCC3(CC2)OCCO3)c(C)c1`, which largest response in the series, negative = inhibition is on record?
**A.** Its largest response in the series, negative = inhibition is 19.7%.

**Q.** How did the largest response in the series, negative = inhibition turn out when `O=C(NC1CCCCC1)c1cc(C2CC2)on1` was run?
**A.** The largest response in the series, negative = inhibition was 2.59%.

**Q.** How did the largest response in the series, negative = inhibition turn out when `Cn1c(CCN2CCCC2)nc2cc(NS(=O)(=O)c3ccccc3)ccc21` was run?
**A.** Its largest response in the series, negative = inhibition is 1.01%.

**Q.** How did the largest response in the series, negative = inhibition turn out when `CCOc1ccc(C(=O)CCN2CCOCC2)cc1` was run?
**A.** Its largest response in the series, negative = inhibition is -10.8%.

**Q.** For `O=C(Nc1ccccc1)Nc1ccc(C(F)(F)F)cn1`, which largest response in the series, negative = inhibition is on record?
**A.** The largest response in the series, negative = inhibition was 11.2%.

**Q.** `COc1cc(-c2nn3c(-c4cccc(C)c4)nnc3s2)cc(OC)c1OC` was tested. Which largest response in the series, negative = inhibition did it give?
**A.** The largest response in the series, negative = inhibition was 10.2%.

**Q.** For `Cn1nccc1C(=O)NC1CCCc2c1cnn2-c1ccc(F)cc1F` (configuration not stated), which largest response in the series, negative = inhibition is on record?
**A.** Its largest response in the series, negative = inhibition is 12.2%.

**Q.** With `CCOC(=O)CC1(NC(=O)c2cc(COc3cncc(Cl)c3)on2)CCCCC1` as the compound, how does the largest response in the series, negative = inhibition read?
**A.** Its largest response in the series, negative = inhibition is -1.1%.

**Q.** How did the largest response in the series, negative = inhibition turn out when `S=C(c1ccccc1)N1CCCC1` was run?
**A.** The largest response in the series, negative = inhibition was 9.23%.

**Q.** How did the largest response in the series, negative = inhibition turn out when `COc1ccc([N+](=O)[O-])cc1NCC(=O)c1ccc(C)cc1` was run?
**A.** The largest response in the series, negative = inhibition was -11.6%.

**Q.** For `O=C(Oc1ccc(F)cc1)N1CCOCC1`, which largest response in the series, negative = inhibition is on record?
**A.** The largest response in the series, negative = inhibition was 11.2%.

**Q.** How did the largest response in the series, negative = inhibition turn out when `COC(=O)c1cccc(N2C(=O)C3C4C=CC(CC4)C3C2=O)c1` (configuration not stated) was run?
**A.** Its largest response in the series, negative = inhibition is 11.5%.

**Q.** With `O=C(Nc1cc2ccccc2oc1=O)C1CCCCC1` as the compound, how does the largest response in the series, negative = inhibition read?
**A.** The largest response in the series, negative = inhibition was 26.6%.

**Q.** Which largest response in the series, negative = inhibition does the source give for `S=c1[nH]nc(-c2cccs2)n1/N=C/c1cn(-c2ccccc2)nc1-c1ccc(Cl)cc1` here?
**A.** The largest response in the series, negative = inhibition was -17.4%.

**Q.** `CC(C)n1c(O)c(N=Nc2ccccn2)c2ccccc21` was tested. Which Potency did it give?
**A.** The Potency was 50.1 µM (active).

**Q.** Which Potency does the source give for `Cc1ccc(C)c(NC(CC(=O)c2ccccc2)C(=O)OCC(=O)c2cccs2)c1` (configuration not stated) here?
**A.** The Potency was 39.8 µM (active).

**Q.** How did the largest response in the series, negative = inhibition turn out when `COc1ccc2oc(=N)c(C(=O)Nc3ccc(Br)cc3)cc2c1` was run?
**A.** Its largest response in the series, negative = inhibition is 17.1%.
